This passage reports growth inhibition call results from the antibiotic and cytotoxicity screens of Wong et al. (2023).

The structures appear in SMILES notation. Hit rate of the full screen: of about 39,000 compounds, about 500 (1.3%) were called active. Shown is part of a subset that was picked to be rich in actives.

This test relates to S. aureus RN4220. As to the kind of experiment: growth inhibition call (relative growth <= 0.2). The settings on record: 50 µM.
Turning to `CC1=CC(=O)c2c(O)cccc2C1=O`, the growth inhibition call was “active”. For `OCC(Br)(Br)Br`, the growth inhibition call was “inactive”.

Turning to `CNCC(=O)c1ccc(O)c(O)c1`, the growth inhibition call was “inactive”. Under `C[C@@H]1CN([C@@H](C)CO)C(=O)CCCn2cc(nn2)CO[C@@H]1CN(C)C(=O)Oc1cccc2ccccc12` stands “inactive”; under `CC=Cc1ccc2c(c1)OCO2`, “inactive”. Under `C[C@@]12NC(=O)CN1CCc1ccccc12` stands “inactive”. The result for `C[CH2][Hg][S]c1ccccc1C(=O)[O-].[Na+]` reads “active”; that for `CO[C@H]1[C@@H](O)C[C@@H](O[C@H]2[C@@H](O)C[C@@H](O[C@H]3[C@@H](O)C[C@@H](O[C@H]4CC[C@@]5(C)[C@@H](CC[C@H]6[C@@H]5C[C@@H](O)[C@@]5(C)[C@H](C7=CC(=O)OC7)CC[C@@]65O)C4)O[C@@H]3C)O[C@@H]2C)O[C@@H]1C`, “inactive”. As for `C[C@H](O)[C@@]12[C@H]3CC=C[C@@H]1N2CC3` (stereo partly specified), the growth inhibition call was “inactive”. Consider `CCCCCCCCCC(=O)O[C@@H]1[C@@H](C)[C@]2(O)[C@@H](C=C(CO)C[C@]3(O)C(=O)C(C)=C[C@@H]23)[C@@H]2C(C)(C)[C@@]12OC(=O)CCCCCCCCC`, for which the growth inhibition call is “inactive”.

As for `C[C@@H](CN)CC(=O)O`, the growth inhibition call is “inactive”. Under `Cc1cc[n+](C)cc1` stands “inactive”; under `O=C1[O][SbH]23[O]C(=O)C([O]2)C2[O][SbH]4([O]C(=O)C([O]4)C1[O]3)[O]C2=O`, “inactive”. Under `CC[C@@H](N)[C@@H](O)c1ccc(O)c(O)c1` stands “inactive”; under `O=C1[O][SbH]23[O]C(=O)[C@H]([O]2)[C@H]2[O][SbH]4([O]C(=O)[C@H]([O]4)[C@H]1[O]3)[O]C2=O`, “active”; under `COC(=O)C(c1ccccc1)C1CCCCN1.Cl` (stereo unspecified), “inactive”. Consider `CC(=O)[O][Hg][c]1ccccc1`, for which the growth inhibition call is “inactive”. Consider `CN(C)C(=O)Oc1ccc[n+](C)c1.[Br-]`, for which the growth inhibition call is “inactive”. Under `Oc1cc(Cl)ccc1Oc1ccc(Cl)cc1Cl` [listing 1 of 2 here] stands “inactive”; under `Oc1cc(Cl)ccc1Oc1ccc(Cl)cc1Cl` [listing 2 of 2 here], “active”. The result for `CC(C)(C)C(=O)C(Oc1ccc(Cl)cc1)n1cncn1` (stereo unspecified) reads “inactive”; that for `CC(C)CC(CN)CC(=O)O` (stereo unspecified), “inactive”.

On to `C=C(C)[C@@H]1CCC(C)=C[C@H]1c1c(O)cc(CCCCC)cc1O`, for which the growth inhibition call was “active”. Under `C[N+]1(C)C2CC(OC(=O)C(CO)c3ccccc3)CC1C1OC12.[Br-]` (stereo unspecified) stands “inactive”; under `CCCC(=O)c1c(O)[nH]c(=O)[nH]c1=O`, “inactive”; under `Cc1nc2c(=O)n(C)c(=O)nc-2n(C)n1`, “inactive”. For the molecule `C=CCOC(Cn1ccnc1)c1ccc(Cl)cc1Cl.O=S(=O)(O)O` (stereo unspecified), the growth inhibition call was “active”.

`Cl.Oc1noc2c1CCNC2`: the growth inhibition call was “inactive”. Consider `CC(C)[C@@H](Br)C(=O)NC(N)=O`, for which the growth inhibition call is “inactive”. Consider `CC(=O)[O][Cd][O]C(C)=O`, for which the growth inhibition call was “active”. Consider `Oc1c(Cl)c(Cl)c(Cl)c(Cl)c1Cl`, for which the growth inhibition call was “active”. The result for `c1ccc2cc3c(cc2c1)-c1cccc2cccc-3c12` reads “inactive”; that for `C[C@H]1O[C@H](O[C@H]2[C@H](O)[C@@H](O)[C@@H](O)[C@H](O)[C@@H]2O)[C@@H](N)C[C@@H]1NC(=N)C(=O)O`, “inactive”.

In the case of `C[C@H]1CN([C@@H](C)CO)C(=O)CCCn2nncc2CO[C@@H]1CN(C)C(=O)Oc1ccc2ccccc2c1`, the growth inhibition call is “inactive”. Under `CN(C)[C@@H]1C(=O)[C@@H](C(N)=O)C(=O)[C@@]2(O)C(=O)[C@H]3C(=O)c4c(O)ccc(Cl)c4[C@@](C)(O)[C@H]3C[C@@H]12` stands “active”; under `Clc1cc2c(cc1Cl)Oc1cc(Cl)c(Cl)cc1O2`, “inactive”; under `C#CCOS(=O)OC1CCCCC1Oc1ccc(C(C)(C)C)cc1` (stereo unspecified), “inactive”. Under `CC(C)[N+](C)(CCC(C(N)=O)(c1ccccc1)c1ccccc1)C(C)C.[I-]` stands “inactive”. Under `CN(C)[C@@H]1C(=O)[C@H](C(N)=O)C(=O)[C@@]2(O)C(=O)[C@@H]3C(=O)c4c(O)cccc4[C@@](C)(O)[C@H]3C[C@@H]12` stands “active”; under `COC(=O)[C@@H](N)CCCNC(N)=N[N+](=O)[O-]`, “inactive”; under `CN1C(=O)C(O)N=C(c2ccccc2)c2cc(Cl)ccc21` (stereo unspecified), “inactive”. `CN(C)C(=S)SSC(=S)N(C)C`: the growth inhibition call is “active”.

As to `CCNS(=O)(=O)C(F)(F)C(F)(F)C(F)(F)C(F)(F)C(F)(F)C(F)(F)C(F)(F)C(F)(F)F`, the growth inhibition call was “inactive”. Turning to `Cc1ccc(OC(=O)N(C)C[C@H]2OCc3ccccc3-c3c(n(C)c4ccccc34)C(=O)N([C@@H](C)CO)C[C@@H]2C)cc1`, the growth inhibition call is “inactive”. Take `O=[N+]([O-])c1cc([As](=O)(O)O)ccc1O`: the growth inhibition call is “inactive”. Under `CC1=C(O)C(=O)C=C2C1=CC=C1C2(C)CCC2(C)C3CC(C)(C(=O)O)CCC3(C)CCC12C` (stereo unspecified) stands “inactive”; under `NC(=O)[C@H]1CNC(=O)C1`, “inactive”.

Regarding `CC(C)(CN)CNc1ccc([N+](=O)[O-])c2cccnc12`, the growth inhibition call was “inactive”. The result for `Cc1noc(C)c1CN1CCNCC1` reads “inactive”. The result for `CNC1C(O)C(OC2C(N)CC(N)C(OC3OC(C(C)O)C(O)C(O)C3N)C2O)OCC1(C)O` (stereo unspecified) reads “active”; that for `O=[N+]([O-])c1ccc(O)c([N+](=O)[O-])c1`, “active”. Take `O=C1C=CC(=O)c2c(O)cccc21`: the growth inhibition call is “inactive”.

`Cc1[nH]c2ccc(O)cc2c1CCN`: the growth inhibition call is “inactive”. The result for `CC(=O)NN1Cc2ccccc2C1=N` reads “inactive”; that for `CC(=CCn1c[n+](C)c2c(N)ncnc21)CCC1(C)C(C)CCC2(C)C(C)=CCCC21.[Cl-]` (stereo unspecified), “active”; that for `C[C@H]1CN([C@@H](C)CO)C(=O)CCCn2nncc2CO[C@H]1CN(C)C(=O)Oc1ccc2ccccc2c1`, “inactive”.
